From PubChem BioAssay
RE007 growth inh: qHTS Assay for Inhibitors of the HIV-1 protein Vpr; actives 0.21% (n = 360,000); AID 651644, 2012; S. pombe RE007 Vpr strain, BacTiter-Glo ATP luminescence, 24 h; Potency, µM (highest dose often 92.2 µM), for the others: at the top dose activity change, negative = less growth, usual class: inhibitors; active means well fitted falling curve with a large enough effect; inconclusive means small, poorly fitted or top-dose-only effect; inactive means no such curve, though single readings can be large or run the other way; further: nearly all actives have a fitted effect of over 50% in size
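Fission yeast strain RE007, carrying one chromosomally integrated HIV-1 vpr copy, was seeded at OD 0.01 in PMG+AL medium with 23 nL pinned compound. After 24 h at 30 °C and 99% humidity, viability was read by BacTiter-Glo luminescence.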
LmPK inh: qHTS Assay for Inhibitors of Leishmania Mexicana Pyruvate Kinase (LmPK) | purified LmPK, Kinase-Glo ATP luminescence, 1 h | Potency, µM (doses to about 57.5 µM), for the others: at the top dose activity change, negative = inhibition, actives largely listed as inhibitors | actives 0.37% (n = 290,000)
Target sequence (Q27686 whole entry, looked up): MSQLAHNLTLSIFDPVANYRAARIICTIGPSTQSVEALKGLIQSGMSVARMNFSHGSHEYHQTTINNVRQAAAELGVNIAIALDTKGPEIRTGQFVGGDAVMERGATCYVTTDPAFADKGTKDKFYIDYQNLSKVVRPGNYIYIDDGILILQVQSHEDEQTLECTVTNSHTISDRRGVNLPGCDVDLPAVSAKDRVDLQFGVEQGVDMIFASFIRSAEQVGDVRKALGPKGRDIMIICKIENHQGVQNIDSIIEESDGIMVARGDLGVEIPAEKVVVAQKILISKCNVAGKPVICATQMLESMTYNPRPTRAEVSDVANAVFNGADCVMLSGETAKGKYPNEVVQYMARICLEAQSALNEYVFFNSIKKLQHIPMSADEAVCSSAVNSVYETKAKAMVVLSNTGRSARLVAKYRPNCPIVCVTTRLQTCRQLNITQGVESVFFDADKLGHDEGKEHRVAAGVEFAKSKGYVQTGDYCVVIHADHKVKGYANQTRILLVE
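In 50 mM imidazole pH 7.2 with 7 mM MgCl2, LmPK (0.1 nM) turned over PEP (0.5 mM) and ADP (0.1 mM) for 1 h at room temperature. Luciferase read-out of ATP.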
Tb PYK inh: qHTS of Trypanosoma Brucei Inhibitors. actives 0.12% (n = 410,000). pyruvate kinase (Trypanosoma brucei), Q57TT1. TbPYK enzyme, Kinase-Glo Plus ATP luminescence, 45 min. Potency, µM (highest dose often 76.8 µM), for the others: at the highest dose activity, negative = inhibition, actives largely listed as inhibitors; further: nearly all actives have a fitted effect of over 50% in size
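Luminescent Kinase-Glo Plus end-point after 45 min room-temperature reaction of T. brucei pyruvate kinase started with 130 uM ADP (final). Buffer TEA 50 mM pH 7.2 with KCl, MgCl2, BSA, Tween-20; titration-based qHTS with fitted concentration-effect curves.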
Sm TGR block: qHTS Assay for the Inhibitors of Schistosoma Mansoni Peroxiredoxins | Schistosoma mansoni thioredoxin glutathione reductase (TGR), Q962Y6 | purified TGR, DTNB reduction, TNB absorbance 405 nm | Potency, µM (titrated, usually from 114 µM), for inactives: at the top dose activity change, negative = inhibition, actives largely listed as inhibitors | actives 3% (n = 360,000); further: nearly all actives have a fitted effect of over 60% in size
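TGR 20 nM + NADPH 100 uM (dispensed conc.), cpd preinc 15 min RT; start with NADPH (500 uM addition) then DTNB (15 mM addition). Kinetic TNB absorbance, 405 nm filter. Four-parameter Hill fit across titration.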
The depositor's hits bear a star; [ ] = another dose, or the depositor's remark. Rows were chosen to be rich in hits. Some 3% of all compounds tested hit in one or more screens of this group. Unless noted, the call rests on the fitted dose curve; in most records, active means well fitted curve in the direction sought with a large enough effect; inconclusive means small, poorly fitted or top-dose-only effect, or another doubt; inactive means no such curve, though single readings can be large; an effect the other way counts as inactive or inconclusive. On the % scale 0 is the no-effect control and ±100 the full control effect; potency means the concentration at half of the fitted maximal effect.

What do the screens show for `CCN(Cc1ccc(OC)c(F)c1)C(=O)C1CCCO1` (stereo not given)?
RE007 growth inh: 14%; LmPK inh: 0%; Tb PYK inh: 0%; Sm TGR block: 3%

Results for Cc1cc(=O)[nH]c(S/C=C/c2ccccc2)n1 ?
RE007 growth inh: inconclusive; LmPK inh: 13µM*; Tb PYK inh: -4%; Sm TGR block: 4%

Results for O=C1CC(=O)CC(c2ccccc2)C1 ?
RE007 growth inh: -12%; LmPK inh: -4%; Tb PYK inh: 5%; Sm TGR block: -7%

What do the screens show for `COc1ccc(N2C(=O)CC(Sc3ccccc3C(=O)O)C2=O)c([N+](=O)[O-])c1` (stereo not given)?
RE007 growth inh: -24%; LmPK inh: 4%; Tb PYK inh: -9%; Sm TGR block: 11µM*

Results for COc1ccc2cc(C#N)c(NC(C)C)nc2c1 ?
RE007 growth inh: 6%; LmPK inh: 6%; Tb PYK inh: -1%; Sm TGR block: 1%

What do the screens show for `Cc1ccccc1OCC(=O)Nc1ccc2nc(SCC(=O)N3CCCC3)sc2c1`?
Tb PYK inh: -6%; Sm TGR block: 0%

What do the screens show for `O=S(=O)(/N=C(\Sc1ccc(Cl)cc1)c1ccccc1)c1ccccc1`?
RE007 growth inh: 17%; LmPK inh: -2%; Tb PYK inh: -1%; Sm TGR block: 25µM*

What do the screens show for `O=C(NCCC(=O)N1CCN(c2ccccc2F)CC1)c1ccco1`?
RE007 growth inh: 14%; Tb PYK inh: 1%; Sm TGR block: -12%

How did CCCCn1c(O)c(C(CC)=NCCN2CCOCC2)c(=O)[nH]c1=O do in these assays?
RE007 growth inh: -15%; LmPK inh: 1%; Tb PYK inh: inconclusive; Sm TGR block: 18µM*

What do the screens show for `COc1ccc(CCN2C(=O)CC(Nc3ccc(N4CCOCC4)cc3)C2=O)cc1OC` (stereo not given)?
RE007 growth inh: 4%; LmPK inh: 1%; Tb PYK inh: -19%; Sm TGR block: 20µM*

Results for COc1ccc2[nH]c(C(=O)Nc3cccc(C)n3)cc2c1 ?
RE007 growth inh: inconclusive; LmPK inh: 28µM*; Tb PYK inh: -25%; Sm TGR block: 17%

How did COc1ccc(CCC(=O)NC2CC(=O)N(c3ccc(C)c(C)c3)C2)cc1 (stereo not given) do in these assays?
Tb PYK inh: 7%; Sm TGR block: 0%

Results for CCC1(c2cnc[nH]2)Cc2ccccc2C1 ?
Tb PYK inh: -9%

What do the screens show for `COC(=O)N1C(=O)[C@@](c2ccccc2)(C2CCCC2)N1C(=O)OC`?
RE007 growth inh: 10%; LmPK inh: -1%; Tb PYK inh: -1%; Sm TGR block: inconclusive

What do the screens show for `CCc1ccc(C(=O)COC(=O)c2cccs2)cc1`?
LmPK inh: 16µM*; Tb PYK inh: -15%; Sm TGR block: -26%

How did COc1ccc(CNC(=O)/C=C/c2ccco2)cc1OC do in these assays?
RE007 growth inh: 2%; LmPK inh: -2%; Tb PYK inh: -12%; Sm TGR block: 3.2µM*

What do the screens show for `O=C(NC1CCCCC1)c1ccc(CSc2nc3ccncc3n2Cc2ccccc2)cc1`?
Tb PYK inh: 0%; Sm TGR block: 2%

How did COc1cccc(CN(C)Cc2c(O)ccc3ccccc23)c1 do in these assays?
RE007 growth inh: -16%; LmPK inh: -1%; Tb PYK inh: 0%; Sm TGR block: 2.5µM*

Results for O=C(O)c1cc(/C=C/C(=O)c2cc(F)ccc2O)c2c(c1)COCO2 ?
RE007 growth inh: -17%; LmPK inh: 12%; Tb PYK inh: -8%; Sm TGR block: 28µM*

Results for CCCOc1ccc(C(O)(CCN2CCCCC2)c2ccccc2OC)cc1 (stereo not given) ?
RE007 growth inh: -7%; LmPK inh: -5%; Tb PYK inh: 4%; Sm TGR block: inconclusive

Results for CCC(=O)N(CCC(c1ccc(C)cc1)c1ccco1)Cc1ccco1 (stereo not given) ?
RE007 growth inh: -1%; LmPK inh: 10%; Tb PYK inh: -15%; Sm TGR block: 14µM*

Results for Cc1nn(-c2ccc(Cl)cc2)c(=O)c2ccccc12 ?
RE007 growth inh: -7%; LmPK inh: 1%; Tb PYK inh: -3%

Results for CC(=O)Nc1ccc(CC(=O)Nc2ccc3c(c2)OC2(CCCC2)O3)cc1 ?
RE007 growth inh: 7%; Tb PYK inh: -11%

What do the screens show for `O=C(CNC(=O)c1ccccc1F)OCc1nc2ccccc2s1`?
RE007 growth inh: -12%; LmPK inh: -2%; Tb PYK inh: 0%; Sm TGR block: 2%

Results for CC(=O)N(C1=C(Cl)C(=O)c2ccccc2C1=O)C1CCCCC1 ?
RE007 growth inh: 6.3µM*; LmPK inh: 2.8µM*; Tb PYK inh: 0.89µM*; Sm TGR block: 0.11µM*

What do the screens show for `COc1cccc(N2CCN(C3CC(=O)N(c4cccc(Cl)c4)C3=O)CC2)c1` (stereo not given)?
RE007 growth inh: inconclusive; LmPK inh: 6%; Tb PYK inh: -10%; Sm TGR block: 45µM*

Results for COc1ccc(/C=N/c2oc(C)c(C)c2C#N)c(OC)c1 ?
RE007 growth inh: 7%; LmPK inh: -2%; Tb PYK inh: -8%; Sm TGR block: 50µM*

Results for O=C(NCC(=O)N(Cc1ccco1)C(C(=O)NC1CCCC1)c1ccncc1)c1cccs1 (stereo not given) ?
RE007 growth inh: 32%; LmPK inh: -7%; Tb PYK inh: 4%; Sm TGR block: 35µM*

How did C/C(=N/NS(=O)(=O)c1ccc(Cl)cc1)c1ccncc1 do in these assays?
RE007 growth inh: 1%; LmPK inh: 1%; Tb PYK inh: -5%; Sm TGR block: 28µM*

What do the screens show for `Cc1ccc(S(=O)(=O)Nc2cc(C(C)C)c(O)cc2C)cc1`?
RE007 growth inh: -3%; LmPK inh: 6%; Tb PYK inh: 0%; Sm TGR block: 1%

Results for CCN(CC)c1ccc(C2Nc3cccc4cccc(c34)N2)cc1 ?
RE007 growth inh: -17%; LmPK inh: -1%; Tb PYK inh: -4%; Sm TGR block: -54%

How did CC[n+]1c(/C=C2\C=C(C)CC(C)C2)sc2ccccc21 (stereo not given) do in these assays?
RE007 growth inh: -26%; LmPK inh: -1%; Tb PYK inh: -25%; Sm TGR block: 40µM*

Results for N/C(=N\OC(=O)c1cccs1)c1ccccc1 ?
RE007 growth inh: inconclusive; LmPK inh: 13µM*; Tb PYK inh: inconclusive; Sm TGR block: -1%

How did Cc1cccc(NC(=O)Cn2c(=O)n(Cc3ccc4c(c3)OCO4)c(=O)c3oc4ccccc4c32)c1C do in these assays?
Tb PYK inh: -1%; Sm TGR block: 5%

What do the screens show for `COC(=O)[C@]12CCCCC=C1N(Cc1ccco1)C(=O)[C@H](CC(=O)NCc1cccc3ccccc13)C2`?
RE007 growth inh: -8%; Tb PYK inh: -1%

What do the screens show for `O=C(Nc1ccccc1F)c1cc(-c2ccco2)nc2ccccc12`?
RE007 growth inh: -22%; Tb PYK inh: -5%

What do the screens show for `O=C(CSc1nc2ccccc2c(=O)n1Cc1ccccc1)NCc1ccco1`?
RE007 growth inh: 5%; LmPK inh: 8%; Tb PYK inh: -4%; Sm TGR block: -4%
